Compound activity: PubChem BioAssay, National Center for Advancing Translational Sciences (NCATS)
A selection: hits, their analogues and other compounds. The true share with any hit is near 12%.
JMJD2A Tudor inh = JMJD2A Tudor domain (human) inhibition; O75164; AlphaScreen JMJD2A-Tudor / H3K4me3 peptide binding; actives 4.4% (n = 390,000); Potency, µM (top dose mostly 114 µM), for the others: top-dose activity change, negative = inhibition, actives largely listed as inhibitors; further: potency means the concentration at half of the fitted maximal effect; on the % scale 0 is the no-effect control and ±100 the full control effect; nearly all actives have a fitted effect of over 50% in size
HP1b binding inh = inhibitors of HP1-beta chromodomain binding to methylated histone tails; actives 0.56% (n = 390,000); AlphaScreen HP1-beta / biotin-H3K9me3 peptide binding; Potency, µM (top dose mostly 114 µM), without a hit: top-dose activity change, negative = inhibition, usual class: inhibitors; AID 540317; P83916; further: potency means the concentration at half of the fitted maximal effect; nearly all actives have a fitted effect of over 70% in size
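HP1-beta protein (50 nM final) preincubated 30 min at room temperature with biotinylated H3(1-18)K9me3 peptide (50 nM) in PBS pH 7.4, 0.01% Tween-20, then compound added for 30 min. AlphaScreen streptavidin donor/nickel chelate acceptor beads (10 ug/mL final), 30 min dark, luminescence read.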
BAZ2B block = inhibitors of human BAZ2B bromodomain; AlphaScreen BAZ2B-H3K14Ac peptide displacement; Potency, µM (top dose mostly 114 µM), for the others: top-dose activity change, negative = inhibition, usual class: inhibitors; actives 4.4% (n = 360,000); Q9UIF8; further: potency means the concentration at half of the fitted maximal effect; on the % scale 0 is the no-effect control and ±100 the full control effect; nearly all actives have a fitted effect of over 60% in size
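BAZ2B 50 nM plus b-H3(5-23)K14Ac 50 nM, PBS pH 7.4/0.01% Tween-20, 30 min RT; compound added (max 110 uM), 30 min RT; streptavidin donor/Ni-chelate acceptor beads 10 ug/mL final, 20 min dark; AlphaScreen read.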
PLK1 PBD inh = inhibitors of human PLK1 polo-box domain binding; Plk1 PBD binding of FITC phosphopeptide, fluorescence polarization; Potency, µM, without a hit: max response, negative = inhibition, actives largely listed as inhibitors; actives 2.8% (n = 360,000); AID 720504; further: potency means the concentration at half of the fitted maximal effect; series mostly up to about 57 µM; on the % scale 0 is the no-effect control and ±100 the full control effect; nearly all actives have a fitted effect of over 65% in size
Target sequence (P53350 whole entry, looked up, the tested form may be a part): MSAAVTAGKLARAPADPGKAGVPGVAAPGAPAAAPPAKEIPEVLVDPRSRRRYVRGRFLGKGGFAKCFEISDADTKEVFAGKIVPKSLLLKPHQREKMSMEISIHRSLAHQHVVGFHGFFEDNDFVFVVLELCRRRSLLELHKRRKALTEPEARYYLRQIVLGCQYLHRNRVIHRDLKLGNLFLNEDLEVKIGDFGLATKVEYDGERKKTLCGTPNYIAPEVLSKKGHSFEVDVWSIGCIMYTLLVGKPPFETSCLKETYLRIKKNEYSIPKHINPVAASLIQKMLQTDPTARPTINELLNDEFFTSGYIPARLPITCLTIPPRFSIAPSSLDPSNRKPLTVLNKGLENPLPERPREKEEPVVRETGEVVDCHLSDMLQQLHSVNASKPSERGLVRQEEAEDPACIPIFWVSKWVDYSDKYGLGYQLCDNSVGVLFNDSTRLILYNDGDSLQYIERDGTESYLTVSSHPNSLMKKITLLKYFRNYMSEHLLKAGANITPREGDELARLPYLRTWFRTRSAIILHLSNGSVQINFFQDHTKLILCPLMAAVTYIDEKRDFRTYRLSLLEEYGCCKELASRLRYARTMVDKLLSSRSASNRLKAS
PI5P4K alpha inh = blocks human PI5P4K alpha kinase activity; P48426; PI5P4Kalpha enzyme, ADP-Glo luminescence, 60 min; hits give low values; max response, %; actives 1.2% (n = 330,000); AID 652105; active means max response of -50% or lower; inconclusive means between -30% and -50%; inactive means -30% or higher; further: value at the top dose of about 77 µM; on the % scale 0 is the no-effect control and ±100 the full control effect
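Enzyme plus substrate dispensed, test compounds pinned in, then ATP (5 microM final) added. After 60 min at RT, ADP-Glo reagent 1 for 45 min and reagent 2 for 30 min preceded luminescence imaging.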
G9a inh = inhibitors of human histone lysine methyltransferase G9a; Q96KQ7; G9a H3K9 monomethylation, AlphaScreen, 2 h; Potency, µM (top dose mostly 102 µM), without a hit: at the highest dose activity, negative = inhibition, actives largely listed as inhibitors; actives 8.8% (n = 350,000); AID 504332; further: potency means the concentration at half of the fitted maximal effect; on the % scale 0 is the no-effect control and ±100 the full control effect; nearly all actives have a fitted effect of over 75% in size
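Readings reflect AlphaScreen signal from monomethyl-H3K9 antibody detection. HMT at 20 nM; substrate b-H3K9 500 nM; cofactor SAM 20 uM; 2 h RT reaction; compounds tested as titrations in qHTS with 15 min preincubation.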
Active calls of the source: *; ? = inconclusive; nt = no result shown; ! = not confirmed by another sample; [ ] = another dose, or the depositor's remark. Unless noted, the call rests on the fitted dose curve; in most records, active means well fitted curve in the direction sought with a large enough effect; inconclusive means small, poorly fitted or top-dose-only effect, or another doubt; inactive means no such curve, though single readings can be large; an effect the other way counts as inactive or inconclusive.

SMILES	JMJD2A Tudor inh	HP1b binding inh	BAZ2B block	PLK1 PBD inh	PI5P4K alpha inh	G9a inh
O=c1c2ccccc2nc(N/N=C/c2ccc(O)cc2)n1O	-13%	-9%	2%	?	2	?
COc1ccc(-c2csc(-c3ccccc3)n2)c(OC)c1	51%	169%	77%	?	13	38%
CC(=O)NC(CC(=O)NC1CCCCCC1)c1ccccc1 (centres undefined)	-11%	19%	3%	-4%	-1	?
O=[N+]([O-])c1ccc(N/N=C/c2cccc(O)c2O)cc1	?	-10%	?	27µM*	-17	-10%[0.501 µM]
Cc1ccc(NCc2ccc(O)c3ncccc23)cc1C	?	11%	13%	3.4µM*	-16	18%
CCOc1ccc2nc(/N=C/c3nc(-c4ccc(Br)cc4)oc3O)sc2c1	-19%	?	14%	18%	-63*	14%
CCOc1ccc(CN2CCNC(=O)C2CC(=O)NCc2csc(C)n2)cc1 (centres undefined)	-18%	18%	-6%	-10%	4	nt
O=C(O)c1cc(N/N=C/c2cccc3ccccc23)ccc1Cl	-16%	4%	-10%	-20%	-14	?
Cc1cccnc1NC(=O)C(c1ccccc1)c1ccccc1	-22%	1%	-24%	-13%	2	-24%
CCOc1ccc(NC(=O)CSc2nnc(-c3ccncc3)n2-c2ccccc2)cc1	-4%	22%	0%	nt	nt	-5%[59 µM]
CCn1cnc2cc(NCc3cccs3)ccc21	-32%	7%	?	-18%	-8	45µM*
Cc1nc(CCNC(=O)CC2C(=O)NCCN2Cc2ccccc2F)sc1C (centres undefined)	1%	-3%	-14%	-27%	2	45µM*
O=C(CSc1nnc(-c2ccccn2)n1Cc1ccco1)c1ccc(-c2ccccc2)cc1	-31%	5%	-4%	-24%	nt	45µM*
CCN(c1ccccc1)C(CNS(=O)(=O)c1ccccc1)c1ccccc1 (centres undefined)	-20%	26%	-16%	nt	nt	-9%[59 µM]
COCCNCc1ccccc1	?	-9%	-2%	30µM*	nt	20%[59 µM]
CC(C)COc1ccc(C(=O)Nc2ncn[nH]2)cc1	-18%	21%	18%	5%	0	nt
O=C(N/N=C/c1ccc(O)c(O)c1)NC12CC3CC(CC(C3)C1)C2	?	-11%	?	-9%	-6	12%[2.33 µM]
COc1ccc(Oc2nc3c(c(=O)n(C)c(=O)n3C)n2Cc2ccccc2Cl)cc1	-8%	24%	-8%	nt	nt	3%[59 µM]
CC(/C=C1\SC(=S)N(CCCC(=O)Nc2ccc(C(=O)O)cc2)C1=O)=C\c1ccccc1	?	-28%	40µM*	?	?	13µM*
CC(C)(C)c1ccc(CC(=O)N2CCC2(C)C(=O)NS(=O)(=O)c2ccc(F)cc2F)cc1 (centres undefined)	nt	nt	nt	3%	1	nt
CN(C)CCC(c1ccccc1)c1ccccn1 (centres undefined)	-7%	19%	?	3%	2	-4%[59 µM]
Cc1cccc(C)c1NC(=S)NC(=O)c1ccc(Br)o1	-13%[11.4 µM]	-14%	?	6µM*	?	40µM*
O=[N+]([O-])c1cccc(-c2nc(-c3ccccc3)no2)c1	-30%	-21%	-11%	19µM*	-18	nt
Cc1ccc(S(=O)(=O)N(C#N)c2nc(C)cc(C)n2)cc1	-14%	56%	?	1%	nt	45µM*
COc1ccccc1NC1=C(NC(C)=O)C(=O)c2ccccc2C1=O	?	50µM*	?	?	?	7.9µM*
SMILES	JMJD2A Tudor inh	HP1b binding inh	BAZ2B block	PLK1 PBD inh	PI5P4K alpha inh	G9a inh
CC(=O)c1ccc(-c2ccc(C3C4C=CCCC4(C)C(=O)N3Cc3ccccc3)c(F)c2)cc1 (centres undefined)	-28%	4%	nt	nt	nt	nt
Fc1ccc(CNc2ccc(CNc3ncn[nH]3)cc2)cc1	-30%	5%	-32%	-1%	9	8%
CCc1ccc(CN2CCSCC2)cc1	2.2µM*	?	?	-12%	-8	nt
CCOc1cc(N2CCOCC2)c(OCC)cc1NC(=O)Cc1ccccc1OC	?	?	45µM*	1%	-6	?
Cc1ccc(-n2nc(-c3ccco3)cc2C(=O)O)cc1	-2%[11.4 µM]	5%	79µM*	?	-51*	?
O=C(O)c1cc(N2CCCCC2)ccn1	1.6µM*	29%	nt	2%	3	nt
CC(C)CC(=O)Nc1ccc(S(=O)(=O)NCc2ccco2)cc1	-24%	23%	-38%	-2%	-15	18µM*
CC(C)n1c(=S)[nH]c2scc(-c3cccs3)c2c1=O	?	-15%	50µM*	27µM*	-82*	28µM*
Cc1cccc(NC(=O)CCN2CCN(C)CC2)c1	5%[57.1 µM]	5%	1%	?	-5	?
Cc1ccc(NC(=O)Cn2c(-c3ccc4c(c3)OCO4)cn(-c3ccccc3)c2=O)cc1C	?	-18%	-28%	nt	nt	?
CC(=O)N1CCc2c(sc3c2c(=O)n(-c2ccccc2Cl)c(=O)n3Cc2cccc(C)c2)C1	-31%	4%	-31%	nt	nt	-31%[59 µM]
S=c1[nH]ccn1-c1cccc(Cl)c1Cl	16µM*	45%	-7%	-12%	-4	5.6µM*
N#CC(C#N)=Cc1cccn1-c1ccc(C(=O)O)cc1	?	?	20µM*	?	?	11µM*
Cc1cc(C)c(OCC(=O)Nc2ccccc2N2CCCCC2)c(C)c1	9%	62%	23%	-3%	16	-32%
COc1ccc(OCc2cc(C(=O)NCc3cccc(C)n3)no2)c(Cl)c1	-29%	7%	-17%	-5%	-7	?
O=C(CNC(=O)c1ccccc1F)OCc1nc2ccccc2s1	5%	45%	-2%	-7%	-7	0%
CCc1cccc(NC(=O)CSc2nnc(Cc3ccc(OC)cc3)c(=O)[nH]2)c1	3%	6%	9%	-18%	-5	50µM*
COc1cc(CCN2C(=O)N[C@@H](CCc3ccccc3)C(C(C)=O)=C2C)cc(OC)c1OC	-10%	40%	-24%	4%	20	-40%
